Results as given in PubChem BioAssay (EPA / NIEHS).
More than one record can exist for a structure, and the calls need not agree. Active and inactive are the calls of the source. How the source made its calls: active means hit-call score of the fitted dose curve at least 0.9, where 1 is the maximum; inactive means score below 0.9.

Assay: CCTE_Padilla_ZF_Score.Edema: CCTE's 144 Hour Post-fertilization zebrafish Assay Score for Edema Malformation, Padilla Lab (AID 2284406)
How it was run: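 Wild-type zebrafish embryos, one per well in Hanks' solution, dosed at 6-8 hpf, sealed and reared at 26C on a 14:10 h cycle; rinsed on 5 dpf. At 6 dpf, blinded assessors scored edema by stereomicroscopy.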
In the case of `O=S(=O)(O)C(F)(F)C(F)(F)C(F)(F)C(F)(F)C(F)(F)C(F)(F)F`, the AC50 was 29.6 µM (active) and the outcome was “inactive”. With `O=C(O)C(F)(F)C(F)(F)C(F)(F)C(F)(F)C(F)(F)F` the outcome was “inactive”. With `O=C(O)C(F)(F)C(F)(F)C(F)(F)C(F)(F)C(F)(F)C(F)(F)C(F)(F)C(F)(F)F` the AC50 was 30.6 µM (active). For `NS(=O)(=O)C(F)(F)C(F)(F)C(F)(F)C(F)(F)C(F)(F)C(F)(F)C(F)(F)C(F)(F)F`, the AC50 was 0.582 µM (active). With `O=C(O)C(F)(F)C(F)(F)C(F)(F)C(F)(F)C(F)(F)C(F)(F)C(F)(F)C(F)(F)C(F)(F)F` the outcome was “inactive”. For `O=S(=O)(O)C(F)(F)C(F)(F)C(F)(F)C(F)(F)F`, the outcome was “inactive”.

Assay: CCTE_Padilla_ZF_Score.Spine: CCTE's 144 Hour Post-fertilization zebrafish Assay Score for Spine Malformation, Padilla Lab (AID 2284407)
How it was run: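 Wild-type zebrafish embryos, one per well in Hanks' solution, dosed at 6–8 hpf in sealed plates at 26C, 14:10 h light:dark; rinsed at 5 dpf. Two blinded assessors scored spinal defects by stereomicroscopy at 6 dpf; fitted versus DMSO.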
For `O=S(=O)(O)C(F)(F)C(F)(F)C(F)(F)C(F)(F)C(F)(F)C(F)(F)F`, the outcome was “inactive”. For `O=C(O)C(F)(F)C(F)(F)C(F)(F)C(F)(F)C(F)(F)F`, the outcome was “inactive”. For `O=C(O)C(F)(F)C(F)(F)C(F)(F)C(F)(F)C(F)(F)C(F)(F)C(F)(F)C(F)(F)F`, the outcome was “inactive”. With `NS(=O)(=O)C(F)(F)C(F)(F)C(F)(F)C(F)(F)C(F)(F)C(F)(F)C(F)(F)C(F)(F)F` the outcome was “inactive”. For `O=C(O)C(F)(F)C(F)(F)C(F)(F)C(F)(F)C(F)(F)C(F)(F)C(F)(F)C(F)(F)C(F)(F)F`, the outcome was “inactive”. With `O=S(=O)(O)C(F)(F)C(F)(F)C(F)(F)C(F)(F)F` the outcome was “inactive”.

Assay: CCTE_Padilla_ZF_Score.Swim_bladder: CCTE's 144 Hour Post-fertilization zebrafish Assay Score for Swim Bladder Malformation, Padilla Lab (AID 2284408)
How it was run: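 Wild-type zebrafish embryos, one per well in 10% Hanks', dosed at 6–8 hpf, sealed, reared at 26C and rinsed at 5 dpf. Blinded assessors scored uninflated swim bladder by stereomicroscopy at 6 dpf, relative to DMSO.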
For `O=S(=O)(O)C(F)(F)C(F)(F)C(F)(F)C(F)(F)C(F)(F)C(F)(F)F`, the AC50 was 38.9 µM (active) and the outcome was “inactive”. For `O=C(O)C(F)(F)C(F)(F)C(F)(F)C(F)(F)C(F)(F)F`, the outcome was “inactive”. For `O=C(O)C(F)(F)C(F)(F)C(F)(F)C(F)(F)C(F)(F)C(F)(F)C(F)(F)C(F)(F)F`, the AC50 was 30 µM (active). For `NS(=O)(=O)C(F)(F)C(F)(F)C(F)(F)C(F)(F)C(F)(F)C(F)(F)C(F)(F)C(F)(F)F`, the AC50 was 0.321 µM (active). In the case of `O=C(O)C(F)(F)C(F)(F)C(F)(F)C(F)(F)C(F)(F)C(F)(F)C(F)(F)C(F)(F)C(F)(F)F`, the AC50 was 11.5 µM (active). In the case of `O=S(=O)(O)C(F)(F)C(F)(F)C(F)(F)C(F)(F)F`, the outcome was “inactive”.

Assay: CCTE_Padilla_ZF_Score.Position: CCTE's 144 Hour Post-fertilization zebrafish Assay Score for Position, Padilla Lab (AID 2284409)
How it was run: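 Wild-type zebrafish embryos (with chorions) exposed singly from 6–8 hpf in sealed wells of Hanks' solution at 26C, rinsed at 5 dpf. At 6 dpf, blinded assessors scored abnormal water-column position by brightfield stereomicroscopy, relative to DMSO.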
For `O=S(=O)(O)C(F)(F)C(F)(F)C(F)(F)C(F)(F)C(F)(F)C(F)(F)F`, the AC50 was 87.5 µM (active) and the outcome was “inactive”. In the case of `O=C(O)C(F)(F)C(F)(F)C(F)(F)C(F)(F)C(F)(F)F`, the outcome was “inactive”. With `O=C(O)C(F)(F)C(F)(F)C(F)(F)C(F)(F)C(F)(F)C(F)(F)C(F)(F)C(F)(F)F` the AC50 was 88.1 µM (active). For `NS(=O)(=O)C(F)(F)C(F)(F)C(F)(F)C(F)(F)C(F)(F)C(F)(F)C(F)(F)C(F)(F)F`, the outcome was “inactive”. With `O=C(O)C(F)(F)C(F)(F)C(F)(F)C(F)(F)C(F)(F)C(F)(F)C(F)(F)C(F)(F)C(F)(F)F` the outcome was “inactive”. For `O=S(=O)(O)C(F)(F)C(F)(F)C(F)(F)C(F)(F)F`, the outcome was “inactive”.
